This is part of a sample that, as a whole, favours compounds with a hit. Of some 83,000 tested, about 20% had one in any assay.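 Percent growth is the endpoint: 0 to 100 indicates growth inhibition (40 means 60% inhibition), 0 means no net growth, and negative values indicate cell death.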 Unmarked numbers belong to inactive results. Activity calls are given as the source filed them. Rule for the calls: active = growth percent below 10; inactive = the rest.

Holding throughout (assay): NCI-60 one-dose screen, 48 h (100 = growth as untreated, 0 = no growth, -100 = all killed)
Settings in all cases: 10 µM unless noted

The test system of assay [1] is NCI-H23 lung.
Assay [2] concerns NCI-H226 lung.
In assay [3] the test system is NCI-H322M lung.
For assay [4], the system named is HOP-62 NSCLC.
Assay [5] has as its system NCI-H460 lung.
The test system of assay [6] is HOP-92 NSCLC.
Assay [7] concerns NCI-H522 lung.
The subject of assay [8] is A549/ATCC NSCLC.
The subject of assay [9] is 786-0 renal.
In assay [10] the test system is COLO 205 colon.
Assay [11] relates to DU-145 prostate.
Assay [12] concerns K-562 leukemia.
Assay [13] relates to MALME-3M melanoma.
For assay [14], the system named is MDA-MB-231 breast.
The subject of assay [15] is RXF 393 renal.
In assay [16] the test system is SF-268 CNS.
The test system of assay [17] is SF-295 CNS.
In assay [18] the test system is SF-539 CNS.
Assay [19] relates to UACC-257 melanoma.
In assay [20] the test system is M14 melanoma.

Consider `CCC1(NC(=O)c2cc(F)c(F)c(F)c2F)C(=O)NC(=O)N(C(C)C)C1=O` (centres undefined), for which the growth is 47% in [1]; 139% in assay [2]; 90.2% in assay [3]; 101% in assay [4]; 99.7% in assay [5]; 79.9% in [6]. Besides, the growth in assay [7] is -5.62% (active); in [8], 75.9%; in assay [9], 101%; in assay [10], 141%; in assay [11], 143%; in assay [12] it was -26.7% (active). For the same compound, the growth was 90.4% in assay [13]; 81.5% in assay [14]; 79.8% in assay [15]; 114% in assay [16]; 107% in assay [17]; 97.5% in assay [18]. Moreover, the growth in assay [19] was 70.4%; in [20], 50%.
For `CC1OC(=O)C(C(C)C)NC(=O)C(C(C)C)OC(=O)C(C(C)C)NC(=O)C(C)OC(=O)C(C(C)C)NC(=O)C(C(C)C)OC(=O)C(C(C)C)NC(=O)C(C)OC(=O)C(C(C)C)NC(=O)C(C(C)C)OC(=O)C(C(C)C)NC1=O` (centres undefined), the growth was -2.18% (active) in assay [1]; 0.0533% (active) in [2]; -3.44% (active) in [3]; -50% (active) in [4]; -11.9% (active) in [5]; -38.8% (active) in [6]. Moreover, the growth was -21.2% (active) in assay [7]; -41.2% (active) in assay [8]; -6.45% (active) in assay [9]; -81% (active) in assay [10]; -60.2% (active) in assay [11]; -38.2% (active) in assay [12]. The growth in assay [13] was 9.37% (active); in assay [14] it was -67.9% (active); in assay [15] it was -63.1% (active); in [16], 5.42% (active); in assay [17], -27.1% (active); in assay [18], -91.4% (active). The growth in [19] is -53.5% (active).
For `CC/C(=C(\c1ccc(OCCN2CCOCC2)cc1)c1ccc(OC(=O)Cc2ccccc2)cc1)c1ccc(Cl)cc1`, the growth was 104% in [1]; 106% in [2]; 87.9% in assay [3]; 103% in [4]; 106% in assay [5]; 94.4% in [6]. The growth in assay [7] is 92.8%; in assay [8] it was 101%; in assay [9], 107%; in assay [10], 120%; in assay [11] it was 101%; in assay [12], 82.4%. Further, the growth in assay [13] is 95.1%; in [14], 109%; in assay [15], 114%; in assay [16], 94.1%; in assay [17] it was 99.4%; in [18], 105%. Also, the growth in assay [19] is 107%; in [20] it was 102%.
Regarding `Oc1ccccc1C=NCCN=Cc1ccccc1O.[Fe]`, the growth was 86.1% in assay [1]; 85% in assay [2]; 111% in assay [3]; 74.9% in [4]; 59.7% in assay [5]; 98.7% in assay [6]. The growth in assay [7] is 47.5%; in assay [8], 61.6%; in assay [9], 102%; in assay [10] it was 108%; in [11], 104%; in assay [12], 85.3%. Besides, the growth in [13] was 69.7%; in assay [14], 34.9%; in assay [15], 98.8%; in [16] it was 97.4%; in assay [17], 85%; in assay [18], 88.8%. The growth in [19] was 46.9%; in [20] it was 93.9%.
For the compound `NC(N)=NC(N)=Nc1ccc(Cl)cc1`, the growth in [1] is 103%; in assay [2] it was 98.5%; in assay [3], 109%; in [4], 112%; in assay [5], 106%; in [6] it was 89.7%. The growth in assay [7] was 93.6%; in [8], 111%; in assay [9], 115%; in [10], 112%; in assay [11] it was 116%; in assay [12] it was 99%. Moreover, the growth in [13] was 116%; in assay [14], 113%; in assay [15] it was 108%; in [16], 95.4%; in assay [17], 98.1%; in assay [18] it was 103%. Besides, the growth in assay [19] is 111%; in assay [20], 114%.
On to `C/C(=C\c1ccn(-c2ccc(N)c(C(F)(F)F)c2)n1)[C@@H]1C[C@@H]2O[C@]2(C)CCC[C@H](C)[C@H](O)[C@@H](C)C(=O)C(C)(C)[C@@H](O)CC(=O)O1`, for which the growth was 32.9% in assay [1]; 52% in assay [2]; 23.2% in [3]; 41% in [4]; 12.7% in assay [5]; 52.4% in assay [6]. Further, the growth in assay [7] was 30.3%; in assay [8] it was 31.1%; in assay [9], 27.4%; in [10] it was -16.5% (active); in assay [11], -12.7% (active); in [12] it was 11.9%. In addition, the growth in assay [13] was 51.7%; in assay [14], 22.8%; in [15] it was 8.01% (active); in assay [16], 36%; in [17] it was 15.1%; in assay [18] it was -8.5% (active). Besides, the results for the growth in assay [19] and in assay [20] were 64.3% and 21.7%, respectively.
Take `CC[C@H](C)[C@H](NC(=O)C12CC(NC)(C1)C2)C(=O)N(C)[C@H](C[C@@H](OC(C)=O)c1nc(C(=O)N[C@@H](Cc2ccccc2)C[C@H](C)C(=O)OC)cs1)C(C)C`: the growth was 15.2% in assay [1]; 24.9% in assay [2]; 51.2% in [3]; 28.6% in assay [4]; 15% in assay [5]; 17.5% in assay [6]. Also, the growth in assay [7] was -23.9% (active); in [8], 20%; in assay [9], 24.7%; in [10], -19.6% (active); in assay [11] it was -8.21% (active); in assay [12] it was 6.14% (active). For the same compound, the growth in [13] was 69%; in assay [14] it was 13.8%; in assay [15] it was 13.4%; in assay [16], 30.4%; in assay [17], 4.61% (active); in [18] it was -7.76% (active). Besides, the growth in assay [19] was 56.6%; in assay [20] it was 6.71% (active).
